Data as given in PubChem BioAssay (NCATS).
Records with an inconclusive call do not appear. Active and inactive are the calls of the source. Unless noted, calls come from the whole dose curve; as a rule, active = well fitted curve in the direction sought with a large enough effect; inconclusive = small, poorly fitted or top-dose-only effect, or another doubt; inactive = no such curve, though single readings can be large; an effect the other way counts as inactive or inconclusive.

Assays:
[1] = qHTS for Inhibitors of Plasmodium falciparum (DD2) proliferation (AID 504314);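 note: parasite DNA measured by SYBR Green fluorescence after red cell lysis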
Procedure, shortened: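 Parasite proliferation measured as SYBR Green signal from Plasmodium DNA, mature erythrocytes lacking DNA. 72 h incubation, 37C; activity scaled between vehicle and 0.29 uM artemisinin, with correction from vehicle-only plates.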

[2] = qHTS for Inhibitors of Plasmodium falciparum (GB4) proliferation (AID 504315); note: nearly all actives have a fitted effect of over 50% in size
Procedure, shortened: (§1)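 Parasite growth measured as SYBR Green DNA fluorescence (ex 485, em 535 nm) after overnight lysis following 72 h culture at 37 °C, 0.3% parasitemia, 2.5% hematocrit. Values normalized against DMSO and 0.29 uM artemisinin controls, with plate-stack correction.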

[3] = qHTS for Inhibitors of Plasmodium falciparum (7G8) proliferation (AID 504316); note: series mostly up to about 6.7 µM; nearly all actives have a fitted effect of over 65% in size
Procedure, shortened: as §1

[4] = qHTS for Inhibitors of Plasmodium falciparum (HB3) proliferation (AID 504318); note: nearly all actives have a fitted effect of over 60% in size
Procedure, shortened: as §1

[5] = qHTS for Inhibitors of Plasmodium falciparum (CP250) proliferation (AID 504320)
Procedure, shortened: as §1

[6] = target: Glucocorticoid receptor (Homo sapiens) (UniProt P04150); assay: GR-GFP Redistribution (AID 450;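 active = compounds whose dose series gives a full or clear partial fitted curve of increased nuclear translocation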; note: potency is the fitted concentration of half-maximal effect); settings: U2OS GR-GFP nuclear translocation, laser cytometry, 2 h
[7] = target: Glucocorticoid receptor (Homo sapiens) (UniProt P04150); assay: GR-EFC Redistribution (AID 451; calls by dose curve; note: potency is the fitted concentration of half-maximal effect); settings: CHO-K1 GR-EFC translocation, beta-gal luminescence, 2 h
Procedure, shortened: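 CHO-K1 cells expressing nuclear EA and GR-ED fragments of b-gal; compounds titrated up to 46 uM final, 2 h at 37 C. GR nuclear translocation read as complemented b-gal luminescence after 1 h RT detection.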

[8] = target: DNA dC->dU-editing enzyme APOBEC-3G (Homo sapiens) (UniProt Q9HC16); assay: qHTS for inhibitors of Vif-A3G interactions: Validation (AID 588379)
Procedure, shortened: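 Yellow fluorescence (Ex 488, Em 500-530) of Vif-coexpressing HeLa A3G-eYFP cells, scanned by Acumen cytometer, reports blocked A3G degradation. Cells plated at 700/well overnight at 37 deg C before compound addition, then a further overnight compound incubation at 37 deg C.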

Measured: Potency

Chain of Glucocorticoid receptor (Homo sapiens) (P04150 whole entry, looked up, the tested form may be a part): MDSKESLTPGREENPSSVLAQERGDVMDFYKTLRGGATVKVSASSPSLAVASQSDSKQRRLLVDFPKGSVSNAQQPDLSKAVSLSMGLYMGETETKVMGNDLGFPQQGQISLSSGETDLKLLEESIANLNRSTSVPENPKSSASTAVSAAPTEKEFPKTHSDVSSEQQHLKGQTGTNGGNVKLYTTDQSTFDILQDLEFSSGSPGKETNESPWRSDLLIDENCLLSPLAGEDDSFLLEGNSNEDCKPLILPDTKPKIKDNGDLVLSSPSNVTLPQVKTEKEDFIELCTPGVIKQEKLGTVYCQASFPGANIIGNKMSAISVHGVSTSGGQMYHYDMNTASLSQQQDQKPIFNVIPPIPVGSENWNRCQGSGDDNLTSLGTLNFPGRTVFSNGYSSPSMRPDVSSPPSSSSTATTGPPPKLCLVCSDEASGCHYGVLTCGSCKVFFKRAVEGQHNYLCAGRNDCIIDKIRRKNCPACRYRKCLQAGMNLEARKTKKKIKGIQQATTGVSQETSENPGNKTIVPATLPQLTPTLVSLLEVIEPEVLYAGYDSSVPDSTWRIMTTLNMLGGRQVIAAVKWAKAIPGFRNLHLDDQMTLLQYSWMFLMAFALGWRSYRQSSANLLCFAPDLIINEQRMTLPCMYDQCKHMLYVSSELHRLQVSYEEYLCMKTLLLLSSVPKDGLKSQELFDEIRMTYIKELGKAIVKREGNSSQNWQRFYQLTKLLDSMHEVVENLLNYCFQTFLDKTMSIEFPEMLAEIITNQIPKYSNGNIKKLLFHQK
Chain of DNA dC->dU-editing enzyme APOBEC-3G (Homo sapiens) (Q9HC16 whole entry, looked up): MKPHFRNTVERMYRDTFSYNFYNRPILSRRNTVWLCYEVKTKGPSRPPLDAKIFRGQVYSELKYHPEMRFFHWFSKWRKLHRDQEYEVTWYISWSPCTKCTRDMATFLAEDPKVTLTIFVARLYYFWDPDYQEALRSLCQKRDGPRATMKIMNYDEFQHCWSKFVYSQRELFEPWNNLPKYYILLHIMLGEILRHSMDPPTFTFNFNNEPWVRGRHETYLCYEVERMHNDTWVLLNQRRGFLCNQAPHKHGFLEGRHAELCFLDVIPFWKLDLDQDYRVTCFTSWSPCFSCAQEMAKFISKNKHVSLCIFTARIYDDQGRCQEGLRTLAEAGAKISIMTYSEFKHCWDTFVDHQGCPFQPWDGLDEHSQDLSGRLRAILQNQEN

C=CCCCN1C=C(C(C)=O)C(c2ccccc2)NC1=O (configuration not stated)
inactive: [1] | [2] | [3] | [4] | [5]

COC(=O)[C@@H]1[C@@H](c2ccccc2)NC(=O)N(Cc2ccccc2)[C@@H]1C
inactive: [1] | [2] | [3] | [4] | [5]

C=CCN1C(=O)[C@]2(OCCC=C[C@H]2C)c2ccccc21
inactive: [1] | [2] | [3] | [4] | [5]

O=C(OCC(F)(F)F)[C@H](O)[C@@H](O)C(=O)OCC(F)(F)F
inactive: [1] | [2] | [3] | [4] | [5]

COC[C@H]1O[C@]2(c3ccccc3)CO[C@@H]1[C@@H](C=Cc1ccccc1)C2
inactive: [1] | [2] | [3] | [4] | [5]

CC[C@]1(c2ncc[nH]2)Cc2ccccc2O1
inactive: [6] > 46 µM | [7] > 46 µM | [8]

CCOC(=O)CNC(=O)O[C@H]1C(=O)c2ccc(OC)cc2O[C@@H]1c1ccc2c(c1)OCO2
inactive: [1] | [2] | [3] | [4]

C[C@H]1[C@@H]2O[C@H]2CCO[C@H]1c1cccc(Br)c1
inactive: [1] | [2] | [3] | [4] | [5]

COC(=O)[C@H]1[C@H](C)[C@@]2(O)c3ccccc3N(C)[C@@]1(C)[C@H]2O
inactive: [1] | [2] | [3] | [4] | [5]

COC(=O)C1=C[C@@H]([C@@H](C)[C@H](OC)c2ccccc2Br)[C@@H]2OCCC[C@H]12
inactive: [1] | [2] | [3] | [4] | [5]

CCOC(=O)NN=C1C[C@@H](O)[C@@H](O)[C@@H]2[C@H]3C(=O)N(Cc4ccc5c(c4)OCO5)C(=O)[C@@H]3CC[C@@H]12
inactive: [1] | [2] | [3] | [4] | [5]

CC(C)(C)c1ccc(O[C@@H]2[C@H](O)CO[C@H]2C=CC#Cc2ccccc2)cc1
inactive: [1] | [2] | [3] | [4] | [5]
